The source made the active and inactive calls.
Experiments:
[1] = optical density shifts of acrAB sulA E. coli – strain DRC41, OD650, 48 h, E. coli filamentation inducer project, primary screen (AID 1152); conditions: higher = more signal, called active from +8 up or from −8 down;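 further: E. coli MC1000 strain DRC41 lacking acrAB efflux pump and sulA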
[2] = probe aLefty1 binding on compound microarray – biochemical, small-molecule microarray, 635/667 nm fluorescence, primary screen (AID 1153); conditions: higher = more signal;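 further: score merges spot fluorescence with signal-to-noise ratio from the scanned slide images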
[3] = plasmodial surface anion channel blockers, osmotic lysis – cell-based, P. falciparum Indochina, OD700, 1 h, primary screen (AID 1154); conditions: P. falciparum Indochina infected RBC osmotic lysis, higher = more signal, called active from +8 up or from −8 down
[4] = plasmodial surface anion channel blockers, osmotic lysis – cell-based, P. falciparum Indochina, OD700, 2 h, primary screen (AID 1155);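 further: lysis reports solute entry through the parasite surface anion channel PSAC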; conditions: P. falciparum Indochina infected erythrocytes, higher = more signal, called active from +8 up or from −8 down
[5] = changes in parasitized red cell lysis, either direction – P. falciparum Indochina, OD700, 3 h, PSAC antagonist project, primary screen (AID 1156); conditions: P. falciparum-infected erythrocytes, osmotic lysis, higher = more signal, called active from +8 up or from −8 down
[6] = plasmodial surface anion channel blockers, osmotic lysis – cell-based, P. falciparum Indochina, OD700, 18 h, primary screen (AID 1157); conditions: P. falciparum Indochina infected erythrocytes, osmotic lysis OD700, 18 h; higher = more signal, called active from +8 up or from −8 down
[7] = S6 kinase pathway phospho-S6 level changes – cell-based, A549, cytoblot, luminescence, serum-stimulated, primary screen (AID 1158); conditions: 5 h, higher = more signal;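 further: serum-stimulated A549 lung adenocarcinoma cells; signal is phosphorylated S6 detected by cytoblot immunostaining with HRP secondary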
[8] = biological target: NADPH oxidase 2 (Homo sapiens) (UniProt P04839); test: compounds shifting NOX2 Amplex Red fluorescence – cell-based, HEK293-NOX2, PMA-stimulated, NOX inhibitor project, primary screen (AID 1159); conditions: 45 min, higher = more signal, called active from +8 up or from −8 down; further: test concentration not given here
NADPH oxidase 2 (Homo sapiens), sequence (P04839 whole entry, looked up): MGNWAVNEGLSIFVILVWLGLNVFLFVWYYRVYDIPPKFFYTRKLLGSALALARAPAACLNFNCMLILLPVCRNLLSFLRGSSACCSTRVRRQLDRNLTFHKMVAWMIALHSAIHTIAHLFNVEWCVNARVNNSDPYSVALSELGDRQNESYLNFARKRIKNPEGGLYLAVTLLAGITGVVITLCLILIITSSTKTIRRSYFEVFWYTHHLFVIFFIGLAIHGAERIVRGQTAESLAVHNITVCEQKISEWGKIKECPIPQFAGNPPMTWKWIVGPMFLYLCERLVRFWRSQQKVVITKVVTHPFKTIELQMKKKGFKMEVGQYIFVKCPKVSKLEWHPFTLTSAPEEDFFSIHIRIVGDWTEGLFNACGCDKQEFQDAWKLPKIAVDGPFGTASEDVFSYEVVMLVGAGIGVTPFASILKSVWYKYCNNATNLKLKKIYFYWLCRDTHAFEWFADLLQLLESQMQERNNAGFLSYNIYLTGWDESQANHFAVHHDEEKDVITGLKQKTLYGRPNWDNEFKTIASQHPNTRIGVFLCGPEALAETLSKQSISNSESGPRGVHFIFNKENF

[9] = biological target: NADPH oxidase 4 (Homo sapiens) (UniProt Q9NPH5); test: compounds shifting NOX4 Amplex Red fluorescence – cell-based, HEK293-NOX4, tetracycline-induced, NOX inhibitor project, primary screen (AID 1160); conditions: HEK293-NOX4, Amplex Red H2O2 fluorescence, 45 min; higher = more signal, called active from +8 up or from −8 down
NADPH oxidase 4 (Homo sapiens), sequence (Q9NPH5 whole entry, looked up): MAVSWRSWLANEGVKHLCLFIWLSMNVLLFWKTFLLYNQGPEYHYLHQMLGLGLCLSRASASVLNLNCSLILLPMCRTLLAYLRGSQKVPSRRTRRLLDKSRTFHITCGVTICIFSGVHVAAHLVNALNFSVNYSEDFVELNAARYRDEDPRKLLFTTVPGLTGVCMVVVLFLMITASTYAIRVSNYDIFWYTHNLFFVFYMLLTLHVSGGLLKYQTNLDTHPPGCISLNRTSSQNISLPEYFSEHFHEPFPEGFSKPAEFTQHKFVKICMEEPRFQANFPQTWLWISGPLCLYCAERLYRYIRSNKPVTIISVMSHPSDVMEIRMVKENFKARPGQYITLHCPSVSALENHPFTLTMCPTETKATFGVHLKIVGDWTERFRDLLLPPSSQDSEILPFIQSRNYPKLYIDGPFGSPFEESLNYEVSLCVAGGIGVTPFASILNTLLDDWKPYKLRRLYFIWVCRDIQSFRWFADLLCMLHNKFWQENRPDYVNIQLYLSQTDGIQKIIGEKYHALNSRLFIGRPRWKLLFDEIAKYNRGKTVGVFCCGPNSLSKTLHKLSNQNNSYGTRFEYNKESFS

[10] = biological target: NADPH oxidase 5 (Homo sapiens) (UniProt Q96PH1); test: compounds shifting NOX5 Amplex Red fluorescence – cell-based, HEK293-NOX5, NOX inhibitor project, primary screen (AID 1161); conditions: HEK293-NOX5, ionomycin, 45 min, higher = more signal
NADPH oxidase 5 (Homo sapiens), sequence (Q96PH1 whole entry, looked up): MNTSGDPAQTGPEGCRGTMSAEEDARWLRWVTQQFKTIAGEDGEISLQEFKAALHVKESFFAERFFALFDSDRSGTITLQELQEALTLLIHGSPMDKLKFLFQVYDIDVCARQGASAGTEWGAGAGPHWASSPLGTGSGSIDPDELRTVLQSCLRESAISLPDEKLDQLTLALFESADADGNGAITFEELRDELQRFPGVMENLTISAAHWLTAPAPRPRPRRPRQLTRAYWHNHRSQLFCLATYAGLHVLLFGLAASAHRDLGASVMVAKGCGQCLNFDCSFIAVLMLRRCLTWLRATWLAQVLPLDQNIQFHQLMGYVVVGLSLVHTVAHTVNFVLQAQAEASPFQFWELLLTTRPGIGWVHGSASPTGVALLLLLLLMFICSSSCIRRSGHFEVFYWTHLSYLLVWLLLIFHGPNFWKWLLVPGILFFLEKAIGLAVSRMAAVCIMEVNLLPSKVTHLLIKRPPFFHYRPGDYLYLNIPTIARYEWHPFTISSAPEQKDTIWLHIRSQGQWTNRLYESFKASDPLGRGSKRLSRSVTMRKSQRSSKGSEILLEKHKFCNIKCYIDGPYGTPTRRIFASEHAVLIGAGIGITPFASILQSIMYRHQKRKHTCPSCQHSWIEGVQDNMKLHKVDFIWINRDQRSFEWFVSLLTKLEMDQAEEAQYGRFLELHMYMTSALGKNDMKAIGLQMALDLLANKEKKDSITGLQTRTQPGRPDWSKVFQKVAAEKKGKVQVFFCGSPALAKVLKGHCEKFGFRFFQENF

Row | SMILES | z-score [1] | composite z-score [2] | z-score [3] | z-score [4] | z-score [5] | z-score [6] | z-score [7] | z-score [8] | z-score [9] | z-score [10]
1 | CC1CC/C=C\[C@H]2OC34C=CCN(Cc5ccccc5)C(=O)[C@H]3N(CCCCCO)C(=O)[C@@H]4C2C(=O)O1 (stereo not given in full) | -0.94 (inactive) | -0.326 | -0.365 (inactive) | -0.0369 (inactive) | -0.692 (inactive) | -0.0374 (inactive) | -0.689 | 0.852 (inactive) | -0.14 (inactive) | 1.34
2 | CCCCCN1CC=CC23O[C@@H]4/C=C\CCC(C)OC(=O)C4[C@H]2C(=O)N(CCCCCO)[C@@H]3C1=O (stereo not given in full) | 2.65 (inactive) | -0.493 | 0.42 (inactive) | -0.524 (inactive) | -0.935 (inactive) | -0.875 (inactive) | 0.832 | 1.03 (inactive) | -0.177 (inactive) | 1.45
3 | [N-]=[N+]=Nc1ccccc1[C@@H]1OC(c2ccc(OCCCO)cc2)=N[C@]1(CCS(=O)(=O)c1ccccc1)C(=O)N1CCOCC1 | 0.325 (inactive) | 0.701 | 30.4 (active) | 25.4 (active) | 0.736 (inactive) | 6.38 (inactive) | -0.444 | -1.54 (inactive) | 1.47 (inactive) | 1.47
4 | CC(C)C(=C=CC[C@@H](O)c1ccccc1OCCO)C[C@@H](O)c1ccccn1 | -0.258 (inactive) | 0.0437 | 6.05 (inactive) | 1.2 (inactive) | 0.611 (inactive) | 0.774 (inactive) | -0.632 | 0.216 (inactive) | -0.725 (inactive) | -1.6
5 | O=C1N(CCS(=O)(=O)c2ccccc2)Cc2ccccc2C[C@]12N=C(c1ccc(OCCCO)cc1)O[C@@H]2c1ccccc1 | 0.697 (inactive) | 1.66 | 22.2 (active) | 8.54 (active) | 0.443 (inactive) | 0.427 (inactive) | 2.67 | -0.282 (inactive) | 1 (inactive) | -0.517
6 | CC(C)N1C(=O)c2ccccc2[C@@H](C(=O)NCCCN(C)C)[C@@H]1c1ccc(CO)cc1 | -0.534 (inactive) | 1.17 | 2.45 (inactive) | -0.0098 (inactive) | 2.5 (inactive) | 0.181 (inactive) | -0.0692 | 1.08 (inactive) | -0.858 (inactive) | -1.54
7 | O=c1cccc(CCc2ccccc2)o1 | -1.21 (inactive) | -0.15 | 1.83 (inactive) | 0.584 (inactive) | -0.13 (inactive) | 0.339 (inactive) | -0.467 | 0.378 (inactive) | 0.12 (inactive) | -0.339
8 | CC(C)=CCCC(C)=CC(O)C1C=CC2C(=O)N(c3ccccc3)C(=O)C2N1Nc1ccccc1 (stereo not given) | -1.8 (inactive) | 0.805 | 1.37 (inactive) | 1.4 (inactive) | 1.09 (inactive) | 1.27 (inactive) | -1.29 | -1.26 (inactive) | -4.03 (inactive) | -2.54
9 | C=C[C@@H](COC(C)=O)N(Cc1ccc([N+](=O)[O-])cc1)S(=O)(=O)c1ccc(Br)cc1 | 2 (inactive) | 0.0012 | 7.66 (inactive) | 0.824 (inactive) | 2.31 (inactive) | 0.79 (inactive) | 0.354 | 0.495 (inactive) | 0.851 (inactive) | -0.559
10 | C[C@H]1NC(=O)[C@H](Cc2ccccc2)NC(=O)[C@@]23C(=O)N[C@@H](Cc4ccccc4)C2[C@H](C)[C@@]2(C)O[C@H]2C3/C=C/C/C=C\CNC1=O (stereo not given in full) | 0.806 (inactive) | -0.193 | 2.27 (inactive) | 0.142 (inactive) | -0.112 (inactive) | 0.501 (inactive) | 0.423 | -0.287 (inactive) | -1.42 (inactive) | -0.197
11 | CC(=O)NCCCC[C@@H]1NC(=O)[C@@H]2C[C@H](C(=O)NCCCCCCNC(=O)CS)[C@H](c3ccc(O)cc3)N2C1=O | -0.644 (inactive) | 0.0494 | 3.73 (inactive) | 0.2 (inactive) | -1.8 (inactive) | 0.0805 (inactive) | -0.0593 | 0.897 (inactive) | -0.173 (inactive) | -0.697
12 | CCOC(=O)C1=CC[C@@H](c2ccccc2Cl)N(S(=O)(=O)c2ccc(C)cc2)C1 | 0.0023 (inactive) | 0.276 | 4.85 (inactive) | -0.477 (inactive) | -0.981 (inactive) | -1.69 (inactive) | 0.676 | 0.358 (inactive) | -0.832 (inactive) | -0.93
13 | O=C1OCC=C[C@H]2OC34C=CCN(c5ccc(Cl)cc5)C(=O)[C@H]3N(CCCCCCO)C(=O)[C@@H]4[C@@H]12 (stereo not given in full) | 0.49 (inactive) | 0.135 | 1.73 (inactive) | 0.398 (inactive) | 0.497 (inactive) | 0.476 (inactive) | -0.243 | 1.42 (inactive) | -0.583 (inactive) | 1.96
14 | CC(=O)C1=CCC(c2ccccc2)N(S(=O)(=O)c2ccc(C)cc2)C1 (stereo not given) | -1.12 (inactive) | 0.157 | 2.75 (inactive) | 1.5 (inactive) | 1.4 (inactive) | 1.07 (inactive) | -0.26 | -0.179 (inactive) | -1.4 (inactive) | 0.0221
15 | CC(C)c1ccc(NN2C(C(O)c3c(F)cccc3Cl)C=CC3C(=O)N(c4ccccc4)C(=O)C32)cc1 (stereo not given) | -2.03 (inactive) | 1.22 | 2.86 (inactive) | 1.18 (inactive) | 1.12 (inactive) | 1.02 (inactive) | -1.02 | -1.38 (inactive) | -5.38 (inactive) | -4.14
16 | CCOC(=O)C[C@H]1[C@H](OC(=O)c2ccc(-c3ccccc3)cc2)[C@@H](NC(=O)Cc2ccc(OC)cc2)c2cc(OCCCO)ccc2N1C(=O)c1ccc2ccccc2n1 | -0.667 (inactive) | -0.231 | 2.63 (inactive) | 0.393 (inactive) | -0.619 (inactive) | 0.653 (inactive) | 1.3 | 0.377 (inactive) | 1.29 (inactive) | 1.73
17 | CCOC(=O)C[C@H]1[C@H](OC(=O)c2ccc(-c3ccccc3)cc2)[C@@H](NC(=O)c2ccc(-c3ccccc3)cc2)c2cc(OCCCO)ccc2N1C(=O)Cc1ccc(OC)cc1 | -0.783 (inactive) | -0.0061 | 11.4 (active) | 0.618 (inactive) | -0.397 (inactive) | 0.602 (inactive) | 0.491 | -1.3 (inactive) | 0.622 (inactive) | -0.0798
18 | C=CCNC(=O)[C@H]1[C@@H]2C(=O)O[C@@H](c3ccccc3)[C@@H](c3ccccc3)N2[C@@H](c2ccc(O)cc2)[C@]12C(=O)N(C(=O)OCCOC)c1ccc(C#CCCO)cc12 | 1.23 (inactive) | 0.0341 | 1.89 (inactive) | 0.658 (inactive) | 0.958 (inactive) | 0.418 (inactive) | 0.102 | 0.74 (inactive) | 0.261 (inactive) | 0.533
19 | O=C1N(CCS(=O)(=O)c2ccccc2)Cc2ccccc2[C@H]2OC(c3ccc(OCCCO)cc3)=N[C@@]12CCS(=O)(=O)c1ccccc1 | -0.0143 (inactive) | 0.197 | 31.1 (active) | 28.4 (active) | 3.2 (inactive) | 6.48 (inactive) | 0.834 | 0.644 (inactive) | 1.5 (inactive) | 0.357
20 | CCOC(=O)C1=C[C@@H](C(C)C)N(S(=O)(=O)c2ccc(C)cc2)[C@H]1c1ccc(C(C)C)cc1 | -0.39 (inactive) | 0.262 | 0.431 (inactive) | 0.749 (inactive) | 0.4 (inactive) | 0.367 (inactive) | -0.234 | -0.5 (inactive) | -0.195 (inactive) | -0.151
21 | C=CCOC(=O)[C@@H]1[C@H]2C(=O)O[C@H](c3ccccc3)[C@H](c3ccccc3)N2[C@H](c2ccc(OCCOC(=O)[C@@H]3C[C@@H]4C(=O)NCC(=O)N4[C@@H]3c3cccc(OCCO)c3)cc2)[C@@]12C(=O)Nc1ccc(I)cc12 | -0.407 (inactive) | 0.42 | 2.11 (inactive) | 0.636 (inactive) | 1.64 (inactive) | 0.572 (inactive) | -0.5 | 1.72 (inactive) | 1.19 (inactive) | 1.37
22 | CN1CCC(CCCO)=CC1c1ccc(CN2CCCC2)cc1 (stereo not given) | 0.112 (inactive) | 0.663 | -0.274 (inactive) | -0.201 (inactive) | -0.0797 (inactive) | -0.111 (inactive) | -0.494 | -3.22 (inactive) | -0.765 (inactive) | -0.482
23 | CC(C)C(=C=CC[C@H](O)c1ccccc1OCCO)C[C@H](O)c1ccccn1 | 0.843 (inactive) | 0.129 | 4.75 (inactive) | 0.673 (inactive) | 2.42 (inactive) | 0.454 (inactive) | 1.16 | -0.222 (inactive) | -0.323 (inactive) | -1.28
24 | COc1ccc(C#Cc2ccc3c(c2)[C@]2(C(=O)N3)[C@H](C(=O)NC[C@H](O)c3ccccc3)[C@H]3C(=O)O[C@H](c4ccccc4)[C@H](c4ccccc4)N3[C@@H]2c2ccccc2OCCO)cc1 | -0.13 (inactive) | 0.29 | 1.78 (inactive) | 1.95 (inactive) | -0.054 (inactive) | 1.41 (inactive) | -0.0009 | 1.53 (inactive) | 0.36 (inactive) | 0.24
25 | C=CC[C@]1(C(=O)N2CCOCC2)N=C(c2ccc(OCCCO)cc2)O[C@H]1c1ccccc1 | 0.104 (inactive) | 0.302 | 11.3 (active) | 1.09 (inactive) | 0.492 (inactive) | 0.471 (inactive) | -0.0044 | -1.59 (inactive) | 0.486 (inactive) | -0.921
26 | CCCCC=C[C@@H](NC(=O)c1ccc(C(=O)OC)cc1)c1ccccc1 | -1.63 (inactive) | 0.317 | 2.85 (inactive) | 0.589 (inactive) | 0.63 (inactive) | 0.569 (inactive) | 0.12 | -1.88 (inactive) | -3.48 (inactive) | 0.0463

Source: PubChem BioAssay
